# Compounds without any hit were thinned out: in the full panel of roughly 83,000, 20% have a hit.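 Step 1: grow cells in 96-well plates. Step 2: add test compound at a single concentration. Step 3: incubate 48 h. Step 4: record percent growth.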 Activity calls are given as the source filed them. How the source made its calls: active means growth percent below 10; inactive means the rest.
# Tested on: RPMI-8226 leukemia
# Assay: NCI-60 one-dose screen, 48 h (100 = growth as untreated, 0 = no growth, -100 = all killed)
# Conditions: 10 µM unless noted
row,SMILES,growth
1,Cc1cc(S(=O)(=O)/N=C(\N)n2nc(C)c(C)c2C)c(SCc2ccccc2)cc1Cl,26.5% (inactive)
2,CS(=O)(=O)Nc1cncc(-c2ccc3ncnc(Nc4cncc(Cl)c4)c3c2)c1,102% (inactive)
3,CC(C)(Sc1cc(C(C)(C)C)c(OC(=O)CCCC(=O)O)c(C(C)(C)C)c1)Sc1cc(C(C)(C)C)c(OC(=O)CCCC(=O)O)c(C(C)(C)C)c1,21.9% (inactive)
4,COc1cc2c(c(OC)c1OC)CCC(c1cccc(NC(=O)c3ccc(Br)cc3)c1)O2 (stereo not given),56.8% (inactive)
5,COc1ccc(CNc2c3ccccc3nc3ccccc23)cc1,15.8% (inactive)
6,N#CSc1c[nH]c2cccc(/C=C/C(=O)/C=C(/C=C/c3cccc4[nH]cc(SC#N)c34)OB(F)F)c12,-6.08% (active)
7,CC1=NC2=Nn3c(c4cnn(-c5ccccc5)c4n/c3=N\N)NN2C(c2ccccc2)=C1,98.3% (inactive)
8,COc1ccc(\C=N/N=C(N)/C(N)=N\N=C/c2ccc(OC)cc2)cc1,79.2% (inactive)
9,NC(=O)c1cccc(-n2ccc3cc(NC(=O)c4ccc(N5CCOCC5)c(C(F)(F)F)c4)ccc32)n1,12.2% (inactive)
10,COc1ccc(-c2nc3cc(C(=O)NCc4ccccc4)ccc3n2C2CCCCC2)cc1,69.2% (inactive)
11,CN(C)CC(C)(C)C(=O)/C=C/c1ccccc1,-23.4% [25 µM] (active)
12,C=CCn1c(SCC(=O)Nc2ccc(C(=O)/C=C/c3ccc(Cl)cc3)cc2)nnc1-c1ccc(Br)cc1,-28.1% (active)
13,Cc1cn(-c2cc(NC(=O)c3cccc(C#Cc4cccc5[nH]nc(N)c45)c3)cc(C(F)(F)F)c2)cn1,13.8% (inactive)
14,Oc1c(I)cc(I)cc1CNCCN(Cc1ccccn1)Cc1ccccn1,-12.3% (active)
15,C=CC[Se]C(=O)Cc1c(C)n(C(=O)c2ccc(Cl)cc2)c2ccc(OC)cc12,-25.8% (active)
16,CCC(=C(c1ccc(OCCN2CCCCC2)cc1)c1ccc(OCCN2CCCCC2)cc1)c1ccc(Cl)cc1,-59.8% (active)
17,Cc1ccc(/C=C2\COc3ccc(O)cc3C2=O)cc1,-1.31% (active)
18,COc1cc2nc3cc([N+](=O)[O-])ccc3c(NCCNCC(C)O)c2cc1OC (stereo not given),-13% (active)
19,O=C(NNC(=O)c1ccc(NC(=O)c2ccccn2)cc1)Nc1ccc([N+](=O)[O-])cc1,106% (inactive)
20,O=C(Nc1ccc(Oc2cccc(F)c2)c(Cl)c1)c1cccnc1,15.8% (inactive)

row,SMILES,growth
1,CCCc1c(OC(=O)c2ccccc2)nc2[nH]c(=O)sc2c1C,103% (inactive)
2,CCCCCN1C(=O)/C(=c2\sc3n(c2=O)C2C(NN=3)N(CC)C(=O)N2CC)c2ccccc21 (stereo not given),8.52% (active)
3,CCOC(=O)c1cc(C)n(-c2ccc(C(=O)O)cc2)c1C,104% (inactive)
4,O=C1NC(=O)C(Cc2ccc(OCc3ccc(-c4ccc(Cl)cc4Cl)cc3)cc2)S1 (stereo not given),38.5% (inactive)
5,CC/C=C\C[C@H](O)C/C=C1/C(=O)C=C[C@@H]1C/C=C\CCCC(=O)N(C)C,4.43% (active)
6,NC(=O)CSc1oc(-c2ccccc2)nc1S(=O)(=O)c1ccc(Br)cc1,81.1% (inactive)
7,COc1cc(-c2nccc3[nH]c(-c4ccc5cc[nH]c5c4)nc23)cc(OC)c1OC,-43% (active)
8,Cc1nc2sc(C(=O)Nc3cccc(Br)c3)c(N)c2cc1C(O)c1ccccc1 (stereo not given),11.1% (inactive)
9,CC(C)c1ccc(Cc2cnc(NC(=O)c3cc(Br)cs3)s2)cc1,22.6% (inactive)
10,Cc1ccc(-c2nc([P+](c3ccccc3)(c3ccccc3)c3ccccc3)c(S(=O)(=O)c3ccc(C)cc3)o2)cc1,-28.2% (active)
11,COC(CC(F)F)c1cn(S(=O)(=O)c2ccc(C)cc2)c2ccccc12 (stereo not given),32.1% (inactive)
12,Cc1ccc(C[P+](c2ccccc2)(c2ccccc2)c2ccccc2)cc1,-17.6% (active)
13,Cn1cc(-c2nonc2-c2cn(C)c3ccccc23)c2ccccc21,14.2% (inactive)
14,CC1=C2[C@@H](CC1)[C@]1(C)O[C@@](C(C)C)(C[C@H]1OC(=O)[C@H](C)O)[C@H]2OC(=O)/C=C/c1ccccc1,65.6% (inactive)
15,Cc1c(-c2ccc(O)cc2)n(Cc2ccc(OCCN3CCCCCC3)cc2)c2ccc(O)cc12,57.5% (inactive)
16,CCOC(=O)C(=O)C(C(=O)OCC)c1ccccc1 (stereo not given),94.3% (inactive)
17,CS(=O)(=O)c1ccc(-c2cnn3ccc(-c4cccc(S(=O)(=O)C5CC5)c4)nc23)cc1,49.1% (inactive)
18,O=S(=O)(NCCNc1nccc(-c2c(-c3ccc(F)c(O)c3)nc3occn23)n1)c1ccc(Cl)cc1,85.3% (inactive)
19,Nc1n[nH]c2cccc(C#Cc3cccc(NC(=O)c4cc(F)cc(C(F)(F)F)c4)c3)c12,63.8% (inactive)
20,N#Cc1nc(-c2ccc(F)cc2)oc1S(=O)(=O)N1CCOCC1,41.2% (inactive)
